# This is part of a sample that, as a whole, favours compounds with a hit. Of some 83,000 tested, about 20% had one in any assay.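 For each line, cells grew in 96-well plates with the test compound present at a single concentration for 48 hours.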 Values without a mark were called inactive. The source made the active and inactive calls. The calls were made as follows: active = growth percent below 10; inactive = the rest.
# Tested on: SF-539 CNS
# Experiment: NCI-60 one-dose screen, 48 h (100 = growth as untreated, 0 = no growth, -100 = all killed)
# Details: 10 µM unless noted
row,Structure (SMILES),growth
1,Fc1ccc2nc(-c3cc(-c4ccc5c(c4)OCO5)n[nH]3)[nH]c2c1,56.3%
2,C#Cc1cc2c(N)c(C(=O)c3cc(OC)c(OC)c(OC)c3)[nH]c2cc1OC,-23.6% (active)
3,Cc1cc(Cl)c2c(N(C)C)cccc2n1,106%
4,COc1ccc(/C=C2\N=C(c3ccccc3)N(c3cc(OC)c(OC)cc3C(=O)N3N=C(C)CC3=O)C2=O)cc1,94.6%
5,COc1ccc2nc(-c3c(-c4ccccc4)nc4ncccn34)[nH]c2c1,100%
6,O=C1C=C(C(O)c2ccc(O)cc2)C(=O)c2ccccc21 (stereo not drawn),106%
7,Cc1ccc(-c2nc3ccc(Cl)cc3c(=O)n2N2C(=O)CSC2c2ccccc2Cl)cc1 (stereo not drawn),78.8%
8,NS(=O)(=O)c1ccc(CCNC(=O)/C=C/c2ccc(Cl)cc2)cc1,101%

# Reference: PubChem BioAssay (NCI)
